Reference: PubChem BioAssay
Inconclusive results are not listed. Activity calls are given as the source filed them.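 The calls were made as follows, unless noted: active = viability increase at or above a cutoff of the median across tested compounds plus 3 SD (cut at about 8.5% in these data, passing the limit was not always enough); inconclusive = some gains above the cutoff, reason not given; inactive = the rest.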

Tests used:
[1] = SK-BR-3 cell growth inhibitors, pilot screen, 24 h, human (AID 572;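 active = viability at or below 10% of carrier control in both of two separate runs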;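 also: compound exposure lasted between 18 and 24 h rather than exactly 24 h; 100% = carrier-treated control wells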); conditions: SK-BR-3 viability, CellTiter-Glo luminescence, at 10 µM, stronger effect = lower value
[2] = HUVEC growth inhibition – cell-based, human, primary screen (AID 575;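 active = viability at or below 30% in both replicate assays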;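 also: 100% = median of untreated cell wells with 0.1% DMSO on each plate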); conditions: HUVEC proliferation, CellTiter-Glo luminescence, 72 h; at 10 µM; stronger effect = lower value
[3] = growth inhibitors of H69AR lung tumor, primary screen, human, duplicate replicates (AID 580;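 active = viability at or under a set limit in both replicates, limit being median viability minus 3 SD, cut at about 48% in these data, passing the limit was not always enough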;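 also: 100% = mean luminescence of untreated wells and 0% = no signal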); conditions: H69AR lung tumor cells viability, ATP luminescence, 72 h; at 10 µM; stronger effect = lower value
[4] = reversal of MRP1-mediated doxorubicin resistance, pilot screen, H69AR cells, doxorubicin co-treatment (AID 601;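 active = viability loss from added drug above about 55%, and viability with drug at most 40%, in both replicates, limit read from the data, passing the limit was not always enough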); conditions: CellTiter-Glo, 72 h, at 10 µM; for differential viability (reversal): stronger effect = higher value
[5] = 384-well plate pilot, post-Golgi transport modulator project, inhibition of yeast transport mutant growth (AID 636; in the data active = inhibition above about 31%); conditions: absorbance 615 nm, about 18 h, stronger effect = higher value
[6] = growth suppression of yeast trafficking mutant, preliminary HTS, modulators of trafficking downstream of Golgi apparatus project, 1536-format plate, OD 615 nm (AID 637; in the data active = inhibition above about 30%); conditions: yeast transport mutant growth, absorbance 615 nm, 18 h; stronger effect = higher value
[7] = OD615 S. cerevisiae growth inhibition, permissive medium, pilot counter-assay, permissive growth control for S. cerevisiae lifespan shortening project (AID 705;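 active = growth inhibition above 25% in both replicates, a cutoff set 3 SD above the mean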); conditions: OD615, 24 h, at 10 µM, stronger effect = higher value
[8] = Restrictive medium S. cerevisiae growth inhibition, OD615, pilot screen of yeast lifespan reduction project, restrictive growth control (AID 706;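 active = growth inhibition above a set limit, 3 SD over mean compound inhibition, in both replicates, cut at about 43% in these data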;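 also: modified DeaD lifespan yeast strain shifted to restrictive glucose medium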); conditions: OD615, 48 h, at 10 µM, stronger effect = higher value
[9] = viability gain of MRP-1-high H69AR cells under doxorubicin, pilot screen, MRP-1 activator project, CellTiter-Glo, duplicate (AID 807); conditions: H69AR viability with doxorubicin, CellTiter-Glo luminescence; at 10 µM; stronger effect = higher value;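 also: compound pretreatment 18-22 h then 72 h combined with doxorubicin; 0% = doxorubicin alone and 100% = vehicle without doxorubicin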
[10] = growth suppression of beta-catenin knockout HCT116, pilot screen, human colon tumor cells (AID 823;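 active = cell viability at or below a set limit in both duplicate runs, the limit being the all-compound median minus 4 SD, cut at about 23% in these data, passing the limit was not always enough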;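 also: 0% = wells killed by 20 µM Hyamine and 100% = untreated DMSO cell wells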); conditions: CellTiter-Glo, 60 h, at 10 µM, stronger effect = lower value
[11] = growth suppression of PTEN-deleted HCT116, pilot screen, cell-based, HCT116 clonal line, CellTiter-Glo (AID 824;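 active = viability at or below 27.92% in each of two runs, the all-compound median minus 4 SD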;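 also: 0% = 20 µM Hyamine control and 100% = vehicle cell control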); conditions: 60 h, at 10 µM, stronger effect = lower value
[12] = inhibitors of the yeast RAM network, pilot screen, dse1pr::URA3 reporter, 5-FOA selection (AID 869;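 active = inhibition over a set limit, the all-compound mean plus 3 SD, in both replicate runs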;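 also: 0% = DMSO wells with no growth and 100% = 10 µM 1-NA-PP1 with full growth; RAM network block rescues cells from 5-FOA so hits raise OD615 growth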); conditions: S. cerevisiae dse1pr::URA3 5-FOA growth, OD615, 2 d; at 10 µM; stronger effect = higher value; strain carries analog-sensitive mutant Cbk1 kinase
[13] = RAM signaling pathway blockade in yeast – S. cerevisiae, Pdr1DBD-CYC8 efflux-inhibited sensitized strain, primary screen (AID 1298;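 active = RAM network inhibition above 8.4% in each of two replicates, 3 SD over the compound average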;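 also: 0% = DMSO untreated cells without growth and 100% = 10 µM 1-NA-PP1 full growth; higher means more yeast growth rescued from 5-FOA killing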); conditions: S. cerevisiae cbk1-as DSE1-URA3 strain, 5-FOA growth OD615, 2 d; at 50 µM; stronger effect = higher value
[14] = H69AR cells + 2 uM doxorubicin, measured here: viability with 2 uM doxorubicin, stronger effect = lower value
[15] = H69AR cells, compound alone cytotoxicity

Row | Structure (SMILES) | viability [1] | viability [2] | viability [3] | differential viability (reversal) ([4]; H69AR cells + 2 uM doxorubicin) | viability [4, 14] [%] | viability [4, 15] [%] | inhibition [5] | inhibition [6] | growth inhibition [7] | growth inhibition [8] | viability increase [9] | viability [10] | viability [11] | inhibition [12] | RAM network inhibition [13]
1 | O=C(Nc1nc2c(s1)CCCC2)C1COc2ccccc2O1 (configuration not stated) | 103% (inactive) | 63.1% (inactive) | 88.3% (inactive) | -10.7% (inactive) | 99 | 88.3 | -4.27% (inactive) | -5.25% (inactive) | -5.28% (inactive) | -7.76% (inactive) | 0.74% (inactive) | 90.3% (inactive) | 87% (inactive) | 0.75% (inactive) | 0.16% (inactive)
2 | CCOC(=O)Cn1c(CN(C)Cc2ccccc2)nc2c1c(=O)n(C)c(=O)n2C | 94% (inactive) | 112% (inactive) | 87.1% (inactive) | -9.54% (inactive) | 96.6 | 87.1 | -7.43% (inactive) | 0.18% (inactive) | -28.8% (inactive) | -4.63% (inactive) | -2.98% (inactive) | 82.9% (inactive) |  | 0.24% (inactive) | -0.42% (inactive)
3 | Cn1c(CSc2nc3ccccc3s2)nnc1SCC(=O)NCCN1CCOCC1 | 75% (inactive) | 97.6% (inactive) | 98.5% (inactive) | -3.51% (inactive) | 102 | 98.5 | 2.67% (inactive) | 10% (inactive) | 7.95% (inactive) | 32.4% (inactive) | -3.43% (inactive) | 92.9% (inactive) | 86.7% (inactive) | 0.27% (inactive) | 3.17% (inactive)
4 | CCNc1ccc(C(=O)OCC)cc1NC(=O)c1cc(S(=O)(=O)N2CCOCC2)ccc1C | 108% (inactive) | 83.3% (inactive) | 98.5% (inactive) | 8.02% (inactive) | 90.5 | 98.5 | 2.99% (inactive) | 5.41% (inactive) | -9.95% (inactive) | -3.6% (inactive) | -5.71% (inactive) |  | 87.1% (inactive) | 0.96% (inactive) | 8.14% (inactive)
5 | COc1cc(C(=O)N2CCN(c3cc(Cl)ccc3Cl)CC2)cc(OC)c1OC | 77.5% (inactive) | 20.1% (active) | 29.8% (active) | -54.3% (inactive) | 84.1 | 29.8 | -4.27% (inactive) | 0% (inactive) | -13.2% (inactive) | -8.44% (inactive) | -6.62% (inactive) |  | 21.5% (active) | 0.575% (inactive) | 2.03% (inactive)
6 | Cc1ccc(C)n1-c1ccc(-n2cnnn2)cc1 | 103% (inactive) | 97.5% (inactive) |  | -24.2% (inactive) | 76.6 | 52.4 | -3.47% (inactive) | -1.09% (inactive) | -9.52% (inactive) | 0.21% (inactive) | -7.7% (inactive) | 9.95% (active) | 10.3% (active) | 1.65% (inactive) | 5.78% (inactive)
7 | COC(=O)c1[nH]c2c(c1C)C(=O)CC(c1cc(OC)ccc1OC)C2 (configuration not stated) | 98.5% (inactive) |  | 14.9% (active) | -37% (inactive) | 51.9 | 14.9 | -6.8% (inactive) | -6.33% (inactive) | -10.4% (inactive) | -8.8% (inactive) | -5.77% (inactive) | 34.6% (inactive) | 29.4% (inactive) |  | 1.94% (inactive)
8 | Cc1ccc(-c2oc3ccccc3c(=O)c2O)cc1 | 78.5% (inactive) |  | 67.8% (inactive) | -6.71% (inactive) | 74.5 | 67.8 | -3.87% (inactive) | -1.17% (inactive) | -12.1% (inactive) | -12.3% (inactive) | -5.56% (inactive) | 10.2% (active) | 11.8% (active) | 2.66% (inactive) | 0.63% (inactive)
9 | FC(F)(F)c1cc(-c2ccco2)nc(NCc2ccco2)n1 | 119% (inactive) | 101% (inactive) | 62.2% (inactive) | -15.6% (inactive) | 77.8 | 62.2 | -2.7% (inactive) | 24.2% (inactive) | 3.24% (inactive) | -11.4% (inactive) | -6.31% (inactive) |  | 59.1% (inactive) | 1.14% (inactive) | -0.41% (inactive)
10 | O=C1CC(c2ccco2)CC(O)=C1C=NCCN1CCNCC1 (configuration not stated) |  | 103% (inactive) | 95.6% (inactive) | 3.35% (inactive) | 92.3 | 95.6 | 0.13% (inactive) | 5.56% (inactive) | -10.2% (inactive) | 3.51% (inactive) | 0.26% (inactive) | 91% (inactive) | 101% (inactive) | 0.405% (inactive) | 1.52% (inactive)
11 | Cc1cc2ncn(C(=O)N3CCOCC3)c2cc1C |  | 95.4% (inactive) | 92.2% (inactive) | 7.56% (inactive) | 84.6 | 92.2 | -2.47% (inactive) | -6.03% (inactive) | 0.665% (inactive) | -2.19% (inactive) | -1.25% (inactive) | 97.3% (inactive) | 97.3% (inactive) | 1.22% (inactive) | 4.08% (inactive)
12 | COc1ccc(-c2nn(-c3ccccc3)cc2/C=N/n2cnnc2)cc1OC |  | 79.3% (inactive) | 79.8% (inactive) | -11.2% (inactive) | 91 | 79.8 | -6.84% (inactive) | -0.63% (inactive) | 2.04% (inactive) | 17.4% (inactive) | -4.33% (inactive) | 88% (inactive) | 84% (inactive) | -0.92% (inactive) | -1.68% (inactive)
13 | COc1ccc(C2C(C#N)=C(C)NC3=C2C(=O)CC(C)(C)C3)c(OC)c1 (configuration not stated) |  | 88.9% (inactive) | 95.3% (inactive) | 23.5% (inactive) | 71.8 | 95.3 | -1.3% (inactive) | -2.7% (inactive) | -22.8% (inactive) | -14.1% (inactive) | -1.62% (inactive) | 97.6% (inactive) | 91.4% (inactive) | 0.825% (inactive) | 1.94% (inactive)
14 | COc1cc2[nH]c(=O)n(CCCCCC(=O)NCCCN3CCCC3=O)c(=O)c2cc1OC |  | 103% (inactive) | 104% (inactive) | 11.6% (inactive) | 92.9 | 104 | -5.39% (inactive) | -0.32% (inactive) | -1.87% (inactive) | -4% (inactive) | 1.13% (inactive) | 103% (inactive) | 104% (inactive) | 1.91% (inactive) | 6.37% (inactive)
15 | O=c1cc(-c2ccco2)oc2ccc(Cl)cc12 |  | 111% (inactive) | 98.4% (inactive) | 12.5% (inactive) | 85.9 | 98.4 | -2.6% (inactive) | 4.76% (inactive) | -19.4% (inactive) | -2.54% (inactive) | -2.08% (inactive) | 96.9% (inactive) | 98.2% (inactive) | 0.61% (inactive) | 6.02% (inactive)
16 | O=C(COC(=O)C1(c2ccccc2F)CCCC1)NC1CCS(=O)(=O)C1 (configuration not stated) |  | 118% (inactive) | 97.2% (inactive) | 3.27% (inactive) | 93.9 | 97.2 | -1.69% (inactive) | -2.06% (inactive) | 5.97% (inactive) | 2.54% (inactive) | -0.5% (inactive) | 99.4% (inactive) | 95.3% (inactive) | 0.035% (inactive) | 3.94% (inactive)
17 | CCc1cc2c(NCCC(=O)O)ncnc2s1 |  | 83.3% (inactive) | 97.6% (inactive) | 5.87% (inactive) | 91.7 | 97.6 | -3.51% (inactive) | -0.48% (inactive) | -7.78% (inactive) | -13.1% (inactive) | -1.99% (inactive) | 101% (inactive) | 99.6% (inactive) | 3.42% (inactive) | 2.49% (inactive)
18 | Cc1ccc(C)c(NC(=O)C2CCC(C)(C(=O)O)C2(C)C)c1 (configuration not stated) |  | 98.8% (inactive) | 97.8% (inactive) | 5.67% (inactive) | 92.1 | 97.8 | 2.08% (inactive) | -0.79% (inactive) | -12.8% (inactive) | -13.8% (inactive) | -1.13% (inactive) | 97% (inactive) | 99% (inactive) | 0.355% (inactive) | 0.93% (inactive)
19 | COc1ccccc1NC(=O)N(Cc1ccccc1)c1ccccn1 |  | 83.4% (inactive) | 85.3% (inactive) | -5.91% (inactive) | 91.2 | 85.3 | -5.58% (inactive) | -4.92% (inactive) | -9.36% (inactive) | -2.62% (inactive) | 0.35% (inactive) | 87% (inactive) | 88.6% (inactive) | 2.24% (inactive) | 6.47% (inactive)
